Rows were chosen to be rich in hits. Some 3.8% of all compounds tested hit in one or more screens of this group.
CBFb RUNX1 block = inhibitors of human CBF-beta and RUNX1 interaction. Potency, µM (titrated, usually from 59.8 µM), for the others: top-dose activity, negative = inhibition, most hits filed as inhibitors. Q01196+Q13951. AlphaScreen CBFb-His/RUNX1-biotin binding, biochemical. 230,000 tested, under 10 active. AID 1477; note: % of control where 0% means no effect
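CBFb-His/RUNX1-biotin, 30 nM each, preincubated 20 min RT; compound 15 min RT; Ni + streptavidin beads 50 ng each, 90 min RT; AlphaScreen read.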
MBNL1-CUG inh = blocks human MBNL1 binding to CUG repeat RNA. Q9NR56. TR-FRET MBNL1-His/biotin-(CUG)12 binding, 665/545 ratio. Potency, µM (series often up to 57.5 µM), for inactives: top-dose activity change, negative = inhibition, most hits filed as inhibitors. 0.036% of 280,000 active. AID 2675; active = well fitted inhibition curve with a large enough effect in the signal ratio, with a control signal flat, not every such curve was filed as active; inconclusive = small, poorly fitted or top-dose-only effect, or effect the other way, or a change in a side signal; inactive = no such curve, though single readings can be large or run the other way; the % refers to the signal ratio; note: potency is the fitted concentration of half-maximal effect; % is set by controls: 0 for no effect and ±100 for the full control effect
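Ratiometric TR-FRET (665 over 545 nm, excitation 340 nm) tracks disruption of MBNL1-His/biotin-(CUG)12 complex after 60 min at room temperature, with compounds at 92 nM to 58 uM final.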
KCNH2 WT inh = KCNH2 (human, wildtype) channel inhibition; Q12809; U2OS, BacMam KCNH2, thallium flux FluxOr; active compounds read low; activity change, % at 1.84 µM; 0.37% of 340,000 active; AID 720551;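 active = maximum activity change below -70%; inconclusive = maximum activity change between -70% and -50%; inactive = maximum activity change above -50%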; note: % is set by controls: 0 for no effect and ±100 for the full control effect
Target sequence (Q12809 whole entry, looked up): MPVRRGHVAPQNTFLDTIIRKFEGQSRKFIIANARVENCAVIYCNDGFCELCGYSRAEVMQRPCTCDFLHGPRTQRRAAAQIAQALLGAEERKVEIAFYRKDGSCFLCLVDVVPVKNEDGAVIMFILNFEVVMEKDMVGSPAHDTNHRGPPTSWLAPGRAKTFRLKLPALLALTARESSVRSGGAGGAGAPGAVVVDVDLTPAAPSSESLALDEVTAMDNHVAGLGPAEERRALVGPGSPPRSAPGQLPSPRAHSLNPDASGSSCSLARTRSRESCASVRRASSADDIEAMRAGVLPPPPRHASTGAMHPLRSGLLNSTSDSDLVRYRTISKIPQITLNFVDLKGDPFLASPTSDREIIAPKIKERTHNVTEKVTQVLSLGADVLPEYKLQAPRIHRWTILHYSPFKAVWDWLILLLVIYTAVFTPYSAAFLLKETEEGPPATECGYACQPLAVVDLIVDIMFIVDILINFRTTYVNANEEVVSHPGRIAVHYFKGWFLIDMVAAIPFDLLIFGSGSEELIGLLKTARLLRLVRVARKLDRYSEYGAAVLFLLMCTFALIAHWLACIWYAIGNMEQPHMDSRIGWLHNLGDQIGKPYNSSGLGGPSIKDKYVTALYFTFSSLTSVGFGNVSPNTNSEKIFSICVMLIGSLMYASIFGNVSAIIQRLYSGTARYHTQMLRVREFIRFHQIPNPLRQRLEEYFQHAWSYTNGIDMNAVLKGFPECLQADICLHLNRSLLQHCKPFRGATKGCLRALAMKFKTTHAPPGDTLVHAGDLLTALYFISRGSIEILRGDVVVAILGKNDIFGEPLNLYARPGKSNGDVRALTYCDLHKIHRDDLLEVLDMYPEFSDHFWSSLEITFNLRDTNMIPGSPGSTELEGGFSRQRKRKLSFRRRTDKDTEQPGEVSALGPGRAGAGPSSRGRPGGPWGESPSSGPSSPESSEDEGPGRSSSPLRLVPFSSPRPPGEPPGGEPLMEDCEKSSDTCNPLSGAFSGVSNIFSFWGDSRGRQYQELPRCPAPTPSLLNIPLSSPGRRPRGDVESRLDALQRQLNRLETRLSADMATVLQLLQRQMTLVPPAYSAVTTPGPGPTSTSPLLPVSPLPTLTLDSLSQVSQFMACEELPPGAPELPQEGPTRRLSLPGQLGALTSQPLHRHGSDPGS
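U2OS cells transduced with wild-type KCNH2 virus are loaded with FluxOr dye for 45 min, and thallium flux is measured in kinetic reads before and after stimulation buffer. Rate constants are normalized to DMSO controls.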
VDR inh = blocks the human vitamin D receptor | P11473 | VDR-SRC2-3 peptide fluorescence polarization, 2 h | Potency, µM, inactives show max response, negative = inhibition, actives largely listed as inhibitors | 0.93% of 400,000 active | AID 504847; note: potency is the fitted concentration of half-maximal effect; % is set by controls: 0 for no effect and ±100 for the full control effect
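Signal is fluorescence polarization, reporting how far test compounds block the interaction of VDR with the SRC2-3 coregulator peptide after a 2 h room-temperature incubation.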
PLK1 PBD inh = blocks phosphopeptide binding to human PLK1 polo-box domain; P53350; Plk1 PBD binding of FITC phosphopeptide, fluorescence polarization; Potency, µM, for inactives: max response, negative = inhibition, actives largely listed as inhibitors; 2.8% of 360,000 active; AID 720504; note: potency is the fitted concentration of half-maximal effect; series mostly up to about 57 µM; % is set by controls: 0 for no effect and ±100 for the full control effect; nearly all actives have a fitted effect of over 65% in size
KCNH2 3.1 inh = inhibitors of human KCNH2 3.1 potassium channel isoform | 0.95% of 340,000 active | U2OS KCNH2 3.1, thallium flux FluxOr; active compounds read low | AID 720553 | activity change, % (tested at about 1.8 µM);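 active = maximum activity change below -70%; inconclusive = maximum activity change from -70% to -50%; inactive = maximum activity change above -50%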;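 note: thallium influx rate constant from kinetic fluorescence after stimulation buffer; % is set by controls: 0 for no effect and ±100 for the full control effect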
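Kinetic fluorescence (2 min after stimulation buffer) measures Tl+ influx through KCNH2 3.1 expressed by viral transduction in U2OS cells; the rate constant is normalized against DMSO controls serving as positive and negative references.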
An asterisk follows results filed as active; u = inconclusive; x = no result given; [ ] = remark or other dose. Unless noted, calls come from the whole dose curve; as a rule, active = well fitted curve in the direction sought with a large enough effect; inconclusive = small, poorly fitted or top-dose-only effect, or another doubt; inactive = no such curve, though single readings can be large; an effect the other way counts as inactive or inconclusive.

SMILES	CBFb RUNX1 block	MBNL1-CUG inh	KCNH2 WT inh	VDR inh	PLK1 PBD inh	KCNH2 3.1 inh
COC(=O)c1cc(NC(=O)CCc2c(C)nc3nc(C)nn3c2C)cc(C(=O)OC)c1	x	x	x	-6%	x	x
COc1cc(NC(=O)c2nn(C)c3c2COc2ccccc2-3)cc(OC)c1OC	x	x	x	15%	x	x
C/C(=N\NC(=O)c1ccc(Cn2cc([N+](=O)[O-])cn2)o1)c1cccc(NC(=O)c2cccnc2)c1	6%	3%[11.5 µM]	-6	-10%	-5%	-10
COc1ccc(C2N(S(=O)(=O)c3ccc(C)cc3)CCN2S(=O)(=O)c2ccc(C)cc2)cc1	2%	3%	-6	14%	-3%	-72*
COc1ccc(-c2nc(-c3cccnc3)no2)cc1OC	2%	-14%	-9	6%	-7%	4
CC(/C=N/N1CCN(c2ccc(C)cc2)CC1)=C\c1ccccc1	1%	-3%	-14	13%	-14%	-12
Cc1ccc(C2CC(=O)NC(SCCC(C)C)=C2C#N)cc1 (stereo unspecified)	3%	-5%	3	-17%	13µM*	-2
COc1ccc(CCCC(=O)Nc2ccc(F)cc2)cc1	-11%	-4%	3	-19%	21µM*	-24
COC(=O)Nc1ccc(S(=O)(=O)N2CCC(C)CC2)cc1	2%	-3%	1	8%	-3%	15
CC1CCN(S(=O)(=O)c2ccc3c(c2)N(CC(=O)NCc2cccnc2)C(=O)CS3)CC1	12%	-19%	x	u	27µM*	1
N=C1C(c2ccccc2)=C(O)CN1CCCO	-7%	5%	-3	-7%	24µM*	27
Cc1cccc(NC(=S)N2CCN(Cc3ccccc3)CC2)c1C	-2%	-5%	-5	-5%	-3%	12
O=C(NC(=S)Nc1ccccn1)c1ccco1	0%	-14%	-2	4%	1%	33
Cc1cccc(CNC(=O)CCCn2c(=O)c3cccn3c3ccc(F)cc32)c1	x	x	x	-3%	x	x
COc1ccc(C(=O)NCC2(c3ccccc3)CCOCC2)cc1[N+](=O)[O-]	3%	x	2	u	12µM*	-3
COc1ccc(CNC(=O)Nc2ccc(OC)cc2)cc1	3%	-13%	-6	8%	-4%	1
O=C(NCC(=O)N(c1cccnc1)C(C(=O)NC1CCCCC1)c1ccccc1F)c1ccco1 (stereo unspecified)	x	-1%	-149*	3%	-3%	-193*
COc1ccc(CNC(=O)CN2C(=O)C(c3ccccc3)Oc3cccnc32)cc1 (stereo unspecified)	x	0%	-3	10%	-2%	3
CCN(CC)S(=O)(=O)c1ccc(S(=O)(=O)N2CCCC2)cc1	4%	-15%	-11	-5%	-14%	11
CCOCCCN(CCC#N)S(=O)(=O)c1ccc(S(=O)(=O)N2CCCC2)cc1	-1%	-2%	-82*	-4%	-10%	-8
S=c1nc(-c2csc3c2CCCC3)[nH][nH]1	-19%	22%	4	u	27µM*	-3
O=C(COc1cccc2c1CCN(Cc1ccccc1F)C2=O)N1CCCCC1	-17%	-4%	-8	5%	5%	-5
Cc1cc(-n2c(C)cc(C(=O)CN3C(=O)NC4(CCCCCC4)C3=O)c2C)no1	-10%	3%	7	7%	-2%	-8
O=C(Nc1ncc(Cc2ccc(SC(F)F)cc2)s1)c1ccc(OC(F)F)cc1	-1%	12%	4	-16%	-14%	-82*
CC(=O)Oc1ccc(C(=O)[C@H]2[C@H]3C(=O)N(c4cccc5ccccc45)C(=O)[C@H]3[C@@H]3C=CC=NN32)cc1	-4%	u	8	-13%	42µM*	2
Cc1ccc(S(=O)(=O)Nc2nnc(CC(C)(C)C)s2)cc1	x	-10%	-11	-25%	27µM*	-13
NC(=O)C1CCN(C(=O)N2c3ccccc3Sc3ccccc32)CC1	-12%	-6%	11	-17%	-5%	-2
CCCOc1ccc(Cl)cc1CNc1ccccc1	25%	9%	-1	-10%	17µM*	-2
O=C(O)CSc1nnc(-c2cccs2)n1-c1ccc(Cl)cc1	3%	-5%	-3	u	27µM*	6
Nc1ccccc1-c1nnc2n1CCCCC2	x	-4%	-86*	-12%	-3%	13

High-throughput results (PubChem)
